# In PubChem BioAssay:
# Calls of active or inactive are those of the source.
# How the values were obtained:
# [1] = test system: Plasmodium falciparum Sir2 (PF13_0152, Sir2A); assay: Plasmodium falciparum Sir2A binding compounds – biochemical, small-molecule microarray, 635 nm fluorescence, primary screen (AID 1098); conditions: fluorescence 635 nm, higher = more signal;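 note: score merges spot fluorescence intensity with its signal-to-noise ratio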
# [2] = probe aDKK1 binding to arrayed compounds – biochemical, biotinylated probe, 635/667 nm fluorescence, primary screen (AID 1099); conditions: small-molecule microarray, higher = more signal;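 note: score merges 667nm spot fluorescence with signal to noise across triplicate slides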
# [3] = probe aCHRDL2 binding to arrayed compounds – biochemical, biotinylated probe, 635/667 nm fluorescence, primary screen (AID 1100); conditions: small-molecule microarray, higher = more signal
# [4] = change in splice reporter luminescence, either direction, cell-based, HEK293, spliceosome inhibition project, primary screen (AID 1101); conditions: HEK293 splicing luciferase reporter, 24 h, higher = more signal, called active from +8 up or from −8 down;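 note: HEK293 cells carrying a splicing-competent luciferase reporter gene; test concentration not given here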
# [5] = target: Fibroblast growth factor 10 (Homo sapiens) (UniProt O15520); assay: compounds binding fibroblast growth factor 10 – biochemical, small-molecule microarray, 635 nm fluorescence, primary screen (AID 1102); conditions: FGF10 binding, fluorescence 635 nm, higher = more signal
# Sequence of Fibroblast growth factor 10 (Homo sapiens) (O15520 whole entry, looked up): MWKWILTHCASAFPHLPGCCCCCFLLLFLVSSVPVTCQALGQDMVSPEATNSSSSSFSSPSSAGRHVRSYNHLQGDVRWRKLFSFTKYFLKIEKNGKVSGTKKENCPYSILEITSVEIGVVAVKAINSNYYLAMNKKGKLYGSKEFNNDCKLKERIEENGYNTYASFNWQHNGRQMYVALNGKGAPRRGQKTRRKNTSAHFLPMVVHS
# [6] = test system: glycogen synthase kinase-3 (GSK3A per assay name; protocol says GSK3B); assay: compounds binding glycogen synthase kinase-3 – biochemical, small-molecule microarray, 635 nm fluorescence, GSK3A, primary screen (AID 1103); conditions: fluorescence 635 nm, higher = more signal; note: the record names both GSK3A and GSK3B
# [7] = target: Epidermal growth factor receptor (Homo sapiens) (UniProt P00533); assay: compounds binding epidermal growth factor receptor – biochemical, small-molecule microarray, 635 nm fluorescence, primary screen (AID 1104); conditions: EGFR binding, higher = more signal;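 note: score merges 667 nm emission intensity with spot signal to noise over triplicate slides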
# Sequence of Epidermal growth factor receptor (Homo sapiens) (P00533 whole entry, looked up): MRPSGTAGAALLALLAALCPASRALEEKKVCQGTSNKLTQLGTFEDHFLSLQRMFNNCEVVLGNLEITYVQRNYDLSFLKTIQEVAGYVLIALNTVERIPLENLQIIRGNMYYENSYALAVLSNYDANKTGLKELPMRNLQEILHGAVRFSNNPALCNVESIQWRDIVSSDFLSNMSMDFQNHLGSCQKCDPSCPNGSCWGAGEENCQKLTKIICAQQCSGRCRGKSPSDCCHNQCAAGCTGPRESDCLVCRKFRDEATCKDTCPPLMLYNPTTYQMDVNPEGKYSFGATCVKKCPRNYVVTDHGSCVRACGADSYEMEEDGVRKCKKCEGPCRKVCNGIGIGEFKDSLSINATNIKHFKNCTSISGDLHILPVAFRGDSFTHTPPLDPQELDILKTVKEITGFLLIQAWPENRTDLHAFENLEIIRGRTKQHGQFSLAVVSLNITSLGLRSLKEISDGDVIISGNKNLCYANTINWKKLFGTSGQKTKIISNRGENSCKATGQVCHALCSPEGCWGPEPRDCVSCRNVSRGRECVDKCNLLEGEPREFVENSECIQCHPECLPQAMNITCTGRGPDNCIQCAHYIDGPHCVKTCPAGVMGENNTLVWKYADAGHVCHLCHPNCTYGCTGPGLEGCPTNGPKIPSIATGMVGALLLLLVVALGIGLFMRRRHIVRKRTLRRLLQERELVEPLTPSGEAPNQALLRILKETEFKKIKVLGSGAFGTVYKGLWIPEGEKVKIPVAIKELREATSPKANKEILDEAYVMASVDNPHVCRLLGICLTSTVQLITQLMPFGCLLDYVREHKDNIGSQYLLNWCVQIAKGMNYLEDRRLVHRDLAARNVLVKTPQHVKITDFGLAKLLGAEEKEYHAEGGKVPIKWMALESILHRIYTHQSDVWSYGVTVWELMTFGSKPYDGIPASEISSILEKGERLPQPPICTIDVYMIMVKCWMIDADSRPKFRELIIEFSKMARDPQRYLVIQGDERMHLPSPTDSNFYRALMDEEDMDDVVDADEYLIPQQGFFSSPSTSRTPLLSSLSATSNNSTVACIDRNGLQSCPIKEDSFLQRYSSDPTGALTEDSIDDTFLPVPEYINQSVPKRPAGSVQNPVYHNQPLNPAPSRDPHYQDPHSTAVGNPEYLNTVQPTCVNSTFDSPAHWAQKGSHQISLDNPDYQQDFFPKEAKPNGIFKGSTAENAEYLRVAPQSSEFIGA
# [8] = target: Follistatin-related protein 3 (Homo sapiens) (UniProt O95633); assay: compounds binding follistatin-related protein 3 – biochemical, small-molecule microarray, 635 nm fluorescence, primary screen (AID 1105); conditions: FSTL3 binding, higher = more signal;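 note: score merges emission near 667 nm and signal to noise per printed spot across three slides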
# Sequence of Follistatin-related protein 3 (Homo sapiens) (O95633 whole entry, looked up): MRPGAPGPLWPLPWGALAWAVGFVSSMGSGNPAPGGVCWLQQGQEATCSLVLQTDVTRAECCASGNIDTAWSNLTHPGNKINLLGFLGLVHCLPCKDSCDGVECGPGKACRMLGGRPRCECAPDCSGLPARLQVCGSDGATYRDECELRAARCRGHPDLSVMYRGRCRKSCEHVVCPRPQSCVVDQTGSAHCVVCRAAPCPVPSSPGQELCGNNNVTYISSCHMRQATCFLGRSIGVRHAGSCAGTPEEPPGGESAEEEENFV
# [9] = target: Dickkopf-related protein 1 (Homo sapiens) (UniProt O94907); assay: small molecules binding DKK1 protein – biochemical, small-molecule microarray, 635 nm fluorescence scan, primary screen (AID 1106); conditions: higher = more signal;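 note: score merges emission near 667 nm with signal to noise over three replicate slides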
# Sequence of Dickkopf-related protein 1 (Homo sapiens) (O94907 whole entry, looked up): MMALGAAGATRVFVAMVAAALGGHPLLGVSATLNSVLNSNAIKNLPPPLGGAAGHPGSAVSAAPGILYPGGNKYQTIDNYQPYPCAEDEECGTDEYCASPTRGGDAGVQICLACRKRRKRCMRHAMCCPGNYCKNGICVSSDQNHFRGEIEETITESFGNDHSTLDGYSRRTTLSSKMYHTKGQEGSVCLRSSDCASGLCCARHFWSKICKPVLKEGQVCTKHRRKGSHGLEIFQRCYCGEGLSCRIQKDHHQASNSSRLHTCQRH
# [10] = test system: Inhibin beta A chain (activin A); assay: small molecules binding activin A – biochemical, small-molecule microarray, 635 nm fluorescence scan, primary screen (AID 1107); conditions: INHBA, higher = more signal;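 note: mouse activin A protein probed at 4.33 µg/mL on printed slides; score merges bound-protein fluorescence near 667 nm with spot signal-to-noise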
# [11] = test system: Human papillomavirus type 1a protein E7 (residues 44-93); assay: small molecules binding HPV E7 44-93 – biochemical, small-molecule microarray, residues 44-93, 635 nm fluorescence, primary screen (AID 1108); conditions: fluorescence 635 nm, higher = more signal;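 note: E7 fragment applied at 1 µg/mL in TBST for 1 h at 4 C; score combines spot fluorescence with its signal to noise ratio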
# [12] = hepatitis C replication reporter changes, two-sided – Huh7 cells, luciferase reporter, HCV replication inhibitor project, primary screen (AID 1109); conditions: Huh7 HCV replicon luciferase reporter, 48 h; higher = more signal;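 note: huh7 hepatoma cells harbouring a luciferase neomycin HCV replicon reporter; luciferase luminescence as measure of HCV replicon replication; test concentration not given here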
# [13] = target: Left-right determination factor 2 (Homo sapiens) (UniProt O00292); assay: small molecules binding LEFTY2 protein – biochemical, small-molecule microarray, 635 nm fluorescence scan, primary screen (AID 1110); conditions: higher = more signal
# Sequence of Left-right determination factor 2 (Homo sapiens) (O00292 whole entry, looked up): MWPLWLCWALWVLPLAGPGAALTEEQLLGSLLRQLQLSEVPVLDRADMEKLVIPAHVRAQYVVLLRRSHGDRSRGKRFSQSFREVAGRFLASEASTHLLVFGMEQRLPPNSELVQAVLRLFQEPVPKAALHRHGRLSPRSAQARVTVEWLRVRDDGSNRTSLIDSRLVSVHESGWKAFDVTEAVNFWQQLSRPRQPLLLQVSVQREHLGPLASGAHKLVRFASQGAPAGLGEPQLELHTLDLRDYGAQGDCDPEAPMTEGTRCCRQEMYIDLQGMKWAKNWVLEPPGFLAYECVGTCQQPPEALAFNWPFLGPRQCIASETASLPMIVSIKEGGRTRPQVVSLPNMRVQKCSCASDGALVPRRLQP
# [14] = target: Calmodulin-1 (Homo sapiens) (UniProt P0DP23); assay: small molecules binding calmodulin-1 with EGTA – biochemical, small-molecule microarray, Cy5-labelled CALM1, profiling panel (AID 1111); conditions: Cy5-CALM1 binding fluorescence, higher = more signal;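 note: labelled calmodulin applied in Tris saline Tween buffer holding calcium plus EGTA and DTT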
# [15] = target: Calmodulin-1 (Homo sapiens) (UniProt P0DP23); assay: small molecules binding Ca-loaded calmodulin-1 – biochemical, small-molecule microarray, Cy5-labelled CALM1, plus calcium, artefact control for SMM control-protein annotation, profiling panel (AID 1112); conditions: Cy5-CALM1 binding fluorescence, higher = more signal;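 note: score merges spot fluorescence with signal to noise from triplicate slides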
# [16] = probe aWnt5a binding to arrayed compounds – biochemical, biotinylated probe, 635/667 nm fluorescence, primary screen (AID 1113); conditions: small-molecule microarray, higher = more signal;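 note: score merges 667 nm fluorescence intensity with signal-to-noise per printed feature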
# [17] = probe aShh binding to arrayed compounds – biochemical, biotinylated probe, 635/667 nm fluorescence, primary screen (AID 1114); conditions: small-molecule microarray, higher = more signal;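 note: probe is biotin-labelled aShh protein from a stem cell growth factor screen; measures binding of labelled protein to compounds printed on the slide; score merges feature fluorescence at 667 nm with signal-to-noise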
# [18] = probe aNog binding to arrayed compounds – biochemical, biotinylated probe, 635/667 nm fluorescence, primary screen (AID 1115); conditions: small-molecule microarray, higher = more signal;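 note: probe is biotinylated aNog protein used at 0.15 µg/mL for 1 h at 4 C; z-score combines 667 nm fluorescence of each spot with its signal to noise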
# [19] = target: Torsin-1A-interacting protein 1 (Homo sapiens) (UniProt Q5JTV8); assay: compound microarray binding of lysate hLAP1 – cell lysate, small-molecule microarray, COS7 lysate, 635/667 nm fluorescence, primary screen (AID 1116); conditions: 635 nm fluorescence, higher = more signal
# Sequence of Torsin-1A-interacting protein 1 (Homo sapiens) (Q5JTV8 whole entry, looked up): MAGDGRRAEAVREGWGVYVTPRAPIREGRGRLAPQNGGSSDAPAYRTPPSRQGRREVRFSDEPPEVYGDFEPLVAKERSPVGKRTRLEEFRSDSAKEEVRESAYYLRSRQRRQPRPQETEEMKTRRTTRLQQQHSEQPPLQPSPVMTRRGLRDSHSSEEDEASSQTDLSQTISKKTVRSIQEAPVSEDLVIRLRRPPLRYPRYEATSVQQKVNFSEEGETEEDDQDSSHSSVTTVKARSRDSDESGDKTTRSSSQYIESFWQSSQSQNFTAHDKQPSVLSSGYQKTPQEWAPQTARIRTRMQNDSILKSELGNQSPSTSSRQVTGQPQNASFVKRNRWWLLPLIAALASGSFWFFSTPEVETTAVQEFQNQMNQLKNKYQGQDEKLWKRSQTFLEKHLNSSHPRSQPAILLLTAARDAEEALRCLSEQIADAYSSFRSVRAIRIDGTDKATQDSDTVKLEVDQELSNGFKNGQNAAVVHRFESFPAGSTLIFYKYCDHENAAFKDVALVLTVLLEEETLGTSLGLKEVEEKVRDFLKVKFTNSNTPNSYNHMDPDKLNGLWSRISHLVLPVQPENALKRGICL
# [20] = target: Alpha-bungarotoxin (Bungarus multicinctus) (UniProt P60615); assay: compounds binding labelled alpha-BTX control protein – biochemical, small-molecule microarray, Alexa647 label, 635/667 nm fluorescence, artefact control for SMM control protein annotation, profiling panel (AID 1117); conditions: alpha-BTX-A647 binding fluorescence, higher = more signal
# Sequence of Alpha-bungarotoxin (Bungarus multicinctus) (P60615 whole entry, looked up): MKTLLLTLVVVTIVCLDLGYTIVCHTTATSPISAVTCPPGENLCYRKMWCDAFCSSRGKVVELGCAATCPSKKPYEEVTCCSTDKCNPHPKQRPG
Compound,composite z-score [1],composite z-score [2],composite z-score [3],z-score [4],composite z-score [5],composite z-score [6],composite z-score [7],composite z-score [8],composite z-score [9],composite z-score [10],composite z-score [11],z-score [12],composite z-score [13],composite z-score [14],composite z-score [15],composite z-score [16],composite z-score [17],composite z-score [18],composite z-score [19],composite z-score [20]
Cc1ccc(C(C)CC(O)C2C=CC3C(=O)N(C)C(=O)C3N2NC(=O)OC(C)(C)C)o1 (stereo not given),1.07,0.202,0.0719,1.92 (inactive),0.803,1.29,0.96,1.3,0.837,-0.0924,0.598,0.255,1.19,1.73,0.0152,0.246,0.424,0.226,1.27,1.73
C=CC[C@@]1(C(N)=O)N=C(c2ccc(OCCCO)cc2)O[C@@H]1c1ccccc1CN=[N+]=[N-],1.02,0.917,1.19,-1.63 (inactive),0.903,0.336,-0.44,0.267,-0.196,1.14,1.39,-1.56,-0.294,1.64,0.767,0.0597,0.166,0.661,1.91,0.834
O=C(c1ccccc1)N1Cc2ccccc2[C@@H]2OC(c3ccc(OCCCO)cc3)=N[C@]2(Cc2ccccc2)C1=O,1.35,0.114,0.431,-0.0808 (inactive),1.24,1.33,0.444,1.03,0.0731,0.3,1.29,-1.58,0.243,0.978,-0.0808,0.0825,-0.305,-0.364,0.215,1.19
C=CCOC(=O)[C@H]1[C@@H]2C(=O)O[C@@H](c3ccccc3)[C@@H](c3ccccc3)N2[C@@H](c2ccc(OCCOC(=O)[C@@H]3C[C@@H]4C(=O)N[C@@H](CCCCN(C)C)C(=O)N4[C@@H]3c3ccc(O)cc3)cc2)[C@]12C(=O)Nc1ccc(I)cc12,1.04,0.26,-0.0178,-0.433 (inactive),0.735,1.32,0.537,1.08,1.06,-0.389,-0.562,-2.99,0.698,0.134,-0.547,-0.113,0.462,1.18,1.36,1.32
CC(C)C[C@@H]1NC(=O)[C@H]2C[C@@H](C(=O)NCCCCCCN)[C@@H](c3ccc(O)cc3)N2C1=O,1.59,1.06,0.808,0.823 (inactive),0.23,0.247,0.106,0.69,0.731,1.23,0.302,0.742,0.057,0.143,0.307,0.055,-0.214,0.103,1.13,0.585
CN(C)C(=O)[C@]1(Cc2ccccc2N=[N+]=[N-])N=C(c2ccc(OCCCO)cc2)O[C@@H]1c1ccccc1,1.47,0.467,0.787,-1.17 (inactive),0.818,1.28,0.0161,0.373,-0.121,0.545,1.08,-1.85,0.104,0.516,0.0377,-0.329,-0.116,0.973,0.897,1.3
COCCOC(=O)N1C(=O)[C@@]2(c3cc(C#CC4(O)CCCCCC4)ccc31)[C@H](c1ccc(O)cc1)N1[C@H](c3ccccc3)[C@H](c3ccccc3)OC(=O)[C@H]1[C@@H]2C(=O)Nc1nc2ccccc2s1,0.483,1.17,0.784,-0.54 (inactive),1.35,1.31,0.487,1.38,0.857,1.33,1.36,-0.768,0.463,2.01,0.516,0.0932,-0.131,3.16,1.35,2.21
CCCC=C(CCC)[C@@H](NC(=O)Oc1ccc(F)cc1)c1ccc(C(=O)OC)cc1,0.217,0.346,0.893,-1.86 (inactive),0.441,-0.102,0.267,0.495,-0.284,0.602,1.32,-2.48,0.354,0.977,1.13,0.0307,0.336,0.83,0.303,0.799
COc1ccc([Si](C)(C)[C@H]2[C@H](CCO)O[C@@]3(C(=O)N(C)c4c(Br)cc(C)cc43)[C@@H]2C)cc1,0.717,-0.0044,0.202,4.6 (inactive),0.333,0.223,0.127,0.4,0.0138,0.449,-0.122,-5.23,0.304,0.388,0.204,-0.0944,-0.138,0.474,0.269,0.541
CN1C(=O)C2C=CC(C(O)C3CC=CCC3)N(NC(=O)OC(C)(C)C)C2C1=O (stereo not given),0.701,0.0347,0.16,1.61 (inactive),0.796,1.12,0.933,1.23,0.347,1.03,0.696,-0.0017,0.46,2.3,0.785,-0.0539,-0.195,0.55,1.84,1.3
C=CCC(OC(C)=O)[C@@H]1[C@@H](N(Cc2cccc3ccccc23)C(=O)c2ccc(-c3ccccc3)cc2)c2cc(OCCCO)ccc2N1C(=O)Cc1ccc(OC)cc1 (stereo not given in full),0.283,-0.0675,0.0188,-1.08 (inactive),0.168,0.0341,0.23,0.431,0.0533,0.884,0.144,-1.36,0.111,0.617,0.291,0.0479,0.149,-0.0907,-0.0944,0.373
CC1CC/C=C\[C@H]2OC34C=CCN(c5ccc(Cl)cc5)C(=O)[C@H]3N(CCO)C(=O)[C@]4(C)C2C(=O)O1 (stereo not given in full),0.111,-0.197,0.693,0.568 (inactive),-0.379,-0.15,-0.483,-0.646,-1.46,1.27,-1.01,-1.35,-1.1,-0.795,-0.633,-0.124,-0.367,-0.342,-0.485,-0.445
COC(=O)c1c(CC[C@@H](CO)NC(=O)N[C@@H](C)Cn2cc(C3(O)CCCCC3)nn2)oc(C(C)=O)c1C(=O)OC,1.35,-0.0465,-0.481,-2.26 (inactive),1.2,1.25,0.763,1.27,0.892,-0.216,0.921,-0.418,0.703,0.685,-1.53,-0.0556,0.0328,-0.0211,0.666,0.431
